Assay [1] in a line: binders of probe aFSTL3 on microarray, primary screen, stem cell growth factor project, biochemical, small-molecule microarray, fluorescence 635/667 (AID 1064).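 Note: measures binding of the biotinylated anti-FSTL3 antibody to printed compounds.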 Particulars: higher = more signal.
Assay [2] is described as follows: binders from COS7 lysate, DM2A8 probe, primary screen, torsin A project, cell lysate, small-molecule microarray, fluorescence 635/667 (AID 1065). To be noted: higher = more signal, COS7 lysate expressing mutant human TOR1A.
Assay [3] is described as follows: binders of probe aFGF2 on microarray, primary screen, stem cell growth factor project, biochemical, small-molecule microarray, fluorescence 635/667 (AID 1067).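 Note: measures binding of biotinylated aFGF2 protein to printed compounds on slides; z-score merges feature fluorescence and signal-to-noise across triplicate slides.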 Particulars: higher = more signal.
The nature of assay [4]: binders of probe aFGF10 on microarray, primary screen, stem cell growth factor project, biochemical, small-molecule microarray, fluorescence 635/667 (AID 1071).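 Note: score merges 667 nm spot intensity and signal to noise from triplicate slides.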 Particulars: higher = more signal.
Assay [5] addresses Neurogenic locus notch homolog protein 2 (Homo sapiens) (UniProt Q04721). Kind of assay: Notch2 binders on small-molecule microarrays, primary screen, biochemical, small-molecule microarray, 635 nm fluorescence, stem cell growth factors (AID 1073). To be noted: Notch2 binding, higher = more signal.
Assay [6] addresses Pro-neuregulin-1, membrane-bound isoform (Homo sapiens) (UniProt Q02297). Kind of assay: NRG1 binders on small-molecule microarrays, primary screen, psychiatric disease protein project, biochemical, small-molecule microarray, fluorescence 635/667 (AID 1075).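 Note: score combines 667 nm spot fluorescence with signal to noise.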 To be noted: NRG1 binding, 635 nm fluorescence, higher = more signal.
Assay [7] deals with Neuregulin-1 EGF-like domain. Kind of assay: binders of neuregulin-1 EGF-like domain, primary screen, biochemical, small-molecule microarray, 635 nm fluorescence (AID 1081).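 Note: binding of the protein to compounds printed on small-molecule microarray slides.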 To be noted: small-molecule microarray binding, higher = more signal.
Assay [8] in a line: FRG1 promoter luciferase signal modulators, primary screen, FRG1 inhibition for FSHD, cell-based, C2C12 myotubes, firefly/Renilla luciferase, luminescence (AID 1084). To be noted: higher = more signal, called active from +8 up or from −8 down.
A short description of assay [9]: binders of probe aFST on microarray, primary screen, stem cell growth factor project, biochemical, small-molecule microarray, fluorescence 635/667 (AID 1086).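 Note: score merges 667 nm fluorescence with signal-to-noise of each printed compound spot.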 To be noted: higher = more signal.
The nature of assay [10]: binders of probe aHhip on microarray, primary screen, stem cell growth factor project, biochemical, small-molecule microarray, fluorescence 635/667 (AID 1087).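 Note: score merges spot fluorescence at 667nm with spot signal to noise ratio.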 Particulars: higher = more signal.
Assay [11] has as its system PRMT1 (protein arginine N-methyltransferase 1). In words: PRMT1 binders on small-molecule microarrays, primary screen, biochemical, small-molecule microarray, 635 nm fluorescence (AID 1088).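 Note: binding of Prmt1 protein to compounds spotted on small-molecule microarray slides.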 Particulars: small-molecule microarray binding, higher = more signal.
The nature of assay [12]: yeast growth modulation, basal conditions, primary screen, YJM789 clinical isolate, OD600, 24 h (AID 1089).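 Note: growth of clinical yeast isolate S. cerevisiae YJM 789 seeded 1000 cells per well; test concentration not given here.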 Particulars: S. cerevisiae YJM789 growth, higher = more signal, called active from +8 up or from −8 down.
Assay [13] is described as follows: fission yeast growth modulation, primary screen, strain 972, OD600, 24 h, no modulator (AID 1090).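 Note: basal condition with compound alone and no growth modifier present; test concentration not given here.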 Particulars: S. pombe 972 growth, higher = more signal, called active from +8 up or from −8 down.
Assay [14] in a line: S. cerevisiae growth modulation with rapamycin, primary screen, strain BY4716, OD600, 96 h (AID 1091). Note: test concentration not given here. To be noted: higher = more signal, called active from +8 up or from −8 down.
The target of assay [15] is Torsin-1A-interacting protein 2 (Homo sapiens) (UniProt Q8NFQ8). In words: LULL1 binders on small-molecule microarray, primary screen, cell lysate, human LULL1 lysate, 635/667 nm fluorescence (AID 1092).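 Note: score merges per-feature 667 nm fluorescence with signal-to-noise.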 To be noted: hLULL1 lysate binding, 635 nm fluorescence, higher = more signal.
Assay [16] in a line: E. coli growth modulation, two-sided OD650, primary screen, E. coli filamentation project, strain DRC41, 24 h (AID 1093).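 Note: MC1000 strain lacking acrAB efflux and sulA so SOS filamentation is blocked; test concentration not given here.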 Particulars: OD650, 24 h, higher = more signal, called active from +8 up or from −8 down.
Assay [17] is described as follows: small-molecule microarray binders of probe aLefty2, primary screen, biochemical, biotinylated probe, 635/667 nm fluorescence (AID 1094).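 Note: score merges spot fluorescence near 667 nm with spot signal-to-noise ratio.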 Particulars: higher = more signal.
Assay [18] has as its system Noggin (protein binding on small-molecule microarray). Kind of assay: Noggin binders on small-molecule microarray, primary screen, biochemical, 635/667 nm fluorescence (AID 1095).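 Note: score merges 667 nm feature fluorescence with signal to noise over triplicate slides.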 Particulars: 635 nm fluorescence, higher = more signal.
The target in assay [19] is Neurogenic locus notch homolog protein 3 (Homo sapiens) (UniProt Q9UM47). In words: NOTCH3 binders on small-molecule microarray, primary screen, biochemical, 635/667 nm fluorescence (AID 1096). To be noted: NOTCH3 binding, 635 nm fluorescence, higher = more signal.
Assay [20] in a line: small-molecule microarray binders of probe aEGFR, primary screen, biochemical, biotinylated probe, 635/667 nm fluorescence (AID 1097).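 Note: probe is a biotinylated anti-EGFR antibody binding compounds printed on slides; score combines fluorescence near 667 nm and signal to noise of each spot.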 To be noted: higher = more signal.

Activity calls are given as the source filed them.

Sequence of Neurogenic locus notch homolog protein 2 (Homo sapiens) (Q04721 whole entry, looked up, canonical isoform): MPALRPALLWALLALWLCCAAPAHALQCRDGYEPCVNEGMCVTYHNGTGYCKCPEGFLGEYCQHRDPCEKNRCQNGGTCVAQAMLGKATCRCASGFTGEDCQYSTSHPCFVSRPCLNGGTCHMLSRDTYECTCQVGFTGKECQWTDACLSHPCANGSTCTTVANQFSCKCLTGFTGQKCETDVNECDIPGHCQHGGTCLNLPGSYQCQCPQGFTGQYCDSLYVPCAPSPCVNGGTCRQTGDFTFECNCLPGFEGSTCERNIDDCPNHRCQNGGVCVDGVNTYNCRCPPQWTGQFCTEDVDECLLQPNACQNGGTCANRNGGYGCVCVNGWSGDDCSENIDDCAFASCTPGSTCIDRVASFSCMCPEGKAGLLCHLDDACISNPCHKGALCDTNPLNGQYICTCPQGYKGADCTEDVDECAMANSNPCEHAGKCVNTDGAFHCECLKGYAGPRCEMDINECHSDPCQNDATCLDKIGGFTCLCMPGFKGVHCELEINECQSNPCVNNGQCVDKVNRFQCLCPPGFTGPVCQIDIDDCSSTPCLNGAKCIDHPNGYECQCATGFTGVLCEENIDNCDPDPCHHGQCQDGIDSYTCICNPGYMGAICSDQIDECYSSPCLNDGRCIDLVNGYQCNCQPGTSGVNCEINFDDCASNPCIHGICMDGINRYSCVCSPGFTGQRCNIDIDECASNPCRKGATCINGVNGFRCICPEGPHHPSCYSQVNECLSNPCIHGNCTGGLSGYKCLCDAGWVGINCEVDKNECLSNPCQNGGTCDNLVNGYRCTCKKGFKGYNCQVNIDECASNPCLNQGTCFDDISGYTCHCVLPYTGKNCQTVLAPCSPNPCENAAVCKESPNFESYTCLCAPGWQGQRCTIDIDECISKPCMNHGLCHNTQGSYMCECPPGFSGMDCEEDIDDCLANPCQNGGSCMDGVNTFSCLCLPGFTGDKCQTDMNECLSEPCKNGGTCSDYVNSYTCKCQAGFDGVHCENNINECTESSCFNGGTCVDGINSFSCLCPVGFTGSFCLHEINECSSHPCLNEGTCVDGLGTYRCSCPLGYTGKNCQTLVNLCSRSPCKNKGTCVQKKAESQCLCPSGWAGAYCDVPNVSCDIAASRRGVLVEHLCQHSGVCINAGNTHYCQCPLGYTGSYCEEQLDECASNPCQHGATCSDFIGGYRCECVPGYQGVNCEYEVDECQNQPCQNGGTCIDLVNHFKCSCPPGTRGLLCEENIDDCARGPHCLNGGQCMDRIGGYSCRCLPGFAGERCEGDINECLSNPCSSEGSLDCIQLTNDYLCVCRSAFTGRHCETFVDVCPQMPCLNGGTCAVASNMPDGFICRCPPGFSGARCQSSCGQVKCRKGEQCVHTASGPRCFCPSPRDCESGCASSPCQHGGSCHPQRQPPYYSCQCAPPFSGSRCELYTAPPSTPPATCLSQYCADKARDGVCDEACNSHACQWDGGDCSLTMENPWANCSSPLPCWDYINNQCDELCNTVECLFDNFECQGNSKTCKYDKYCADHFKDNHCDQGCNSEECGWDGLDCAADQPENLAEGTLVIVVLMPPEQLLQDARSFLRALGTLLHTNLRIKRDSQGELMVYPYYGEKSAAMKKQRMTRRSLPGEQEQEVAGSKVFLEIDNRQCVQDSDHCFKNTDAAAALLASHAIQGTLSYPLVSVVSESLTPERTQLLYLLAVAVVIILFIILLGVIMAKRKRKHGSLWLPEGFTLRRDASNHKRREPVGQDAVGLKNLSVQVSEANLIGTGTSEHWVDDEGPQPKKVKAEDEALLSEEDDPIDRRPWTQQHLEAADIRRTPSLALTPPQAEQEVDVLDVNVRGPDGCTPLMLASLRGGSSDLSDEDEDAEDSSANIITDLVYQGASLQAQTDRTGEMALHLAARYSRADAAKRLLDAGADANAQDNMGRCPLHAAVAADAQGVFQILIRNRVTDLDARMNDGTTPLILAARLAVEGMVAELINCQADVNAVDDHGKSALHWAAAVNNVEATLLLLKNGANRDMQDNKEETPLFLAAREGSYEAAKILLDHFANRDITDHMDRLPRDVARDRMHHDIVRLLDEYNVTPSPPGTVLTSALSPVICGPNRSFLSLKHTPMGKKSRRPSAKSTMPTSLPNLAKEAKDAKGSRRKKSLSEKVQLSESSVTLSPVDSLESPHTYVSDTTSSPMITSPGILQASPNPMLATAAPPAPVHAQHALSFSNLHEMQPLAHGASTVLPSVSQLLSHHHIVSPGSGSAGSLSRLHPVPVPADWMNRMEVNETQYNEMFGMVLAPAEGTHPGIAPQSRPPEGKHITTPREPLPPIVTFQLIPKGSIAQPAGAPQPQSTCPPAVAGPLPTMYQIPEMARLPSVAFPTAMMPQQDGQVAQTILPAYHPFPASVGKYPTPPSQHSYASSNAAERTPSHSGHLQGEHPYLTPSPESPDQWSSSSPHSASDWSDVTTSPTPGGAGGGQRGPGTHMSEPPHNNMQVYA
Sequence of Pro-neuregulin-1, membrane-bound isoform (Homo sapiens) (Q02297 whole entry, looked up, the tested form may be a part, canonical isoform): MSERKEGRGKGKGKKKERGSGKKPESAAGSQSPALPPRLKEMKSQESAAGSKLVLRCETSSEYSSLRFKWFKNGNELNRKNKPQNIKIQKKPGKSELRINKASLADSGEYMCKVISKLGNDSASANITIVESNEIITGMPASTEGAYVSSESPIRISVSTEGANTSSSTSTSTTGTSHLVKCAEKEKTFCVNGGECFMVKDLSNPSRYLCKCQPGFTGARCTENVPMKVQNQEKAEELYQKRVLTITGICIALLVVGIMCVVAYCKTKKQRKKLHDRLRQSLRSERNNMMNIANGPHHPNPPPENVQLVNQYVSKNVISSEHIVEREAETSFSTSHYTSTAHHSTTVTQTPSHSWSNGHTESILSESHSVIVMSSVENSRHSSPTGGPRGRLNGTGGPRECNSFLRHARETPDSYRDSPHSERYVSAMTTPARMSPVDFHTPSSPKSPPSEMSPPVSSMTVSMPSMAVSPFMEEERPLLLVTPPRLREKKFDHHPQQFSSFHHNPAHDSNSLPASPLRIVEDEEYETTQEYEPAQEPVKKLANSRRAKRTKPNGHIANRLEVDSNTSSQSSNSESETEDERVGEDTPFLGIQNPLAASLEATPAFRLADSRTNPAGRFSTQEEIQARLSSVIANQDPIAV
Sequence of Torsin-1A-interacting protein 2 (Homo sapiens) (Q8NFQ8 whole entry, looked up): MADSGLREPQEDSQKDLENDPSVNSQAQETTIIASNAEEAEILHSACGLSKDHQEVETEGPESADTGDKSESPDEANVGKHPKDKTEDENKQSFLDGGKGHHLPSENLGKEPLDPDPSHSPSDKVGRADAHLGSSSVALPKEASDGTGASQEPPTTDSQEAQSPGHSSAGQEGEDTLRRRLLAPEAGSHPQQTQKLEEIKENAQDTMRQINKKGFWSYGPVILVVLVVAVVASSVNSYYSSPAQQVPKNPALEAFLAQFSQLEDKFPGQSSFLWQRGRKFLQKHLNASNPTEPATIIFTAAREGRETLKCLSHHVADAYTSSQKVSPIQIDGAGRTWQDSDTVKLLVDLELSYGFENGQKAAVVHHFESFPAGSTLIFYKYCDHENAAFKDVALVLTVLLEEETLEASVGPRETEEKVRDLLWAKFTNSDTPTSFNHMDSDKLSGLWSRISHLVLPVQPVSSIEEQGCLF

`CCCCCN1CC=CC23O[C@@H]4/C=C\CCCOC(=O)C4[C@H]2C(=O)N(C(C)CO)[C@@H]3C1=O` (stereo not given in full): the composite z-score in assay [1] was 0.378; in [2] it was -1.3; in [3], -0.219; in assay [4] it was -0.756; in assay [5], -0.814; in assay [6], 1.15. Also, the composite z-score was 1.16 in [7]; -0.738 in [9]; -0.399 in assay [10]; 1.14 in [11]; 1.86 in assay [15]; -0.125 in assay [17]. The composite z-score in [18] was -1.33; in [19] it was -0.365; in assay [20], -0.213. In addition, the z-score in [8] is -0.508 (inactive); in assay [12], -0.145 (inactive); in assay [13], -1.52 (inactive); in [14], -0.744 (inactive); in [16] it was 0.815 (inactive).
For the molecule `COc1ccc([Si](C)(C)[C@@H]2[C@@H](CC(=O)N3CCC[C@H]3CO)O[C@]3(C(=O)N(Cc4cccc(N5C(=O)COc6ccccc65)c4)c4ccccc43)[C@H]2C)cc1`, the composite z-score is -0.222 in assay [1]; 0.203 in assay [2]; -0.112 in assay [3]; 0.428 in [4]; -0.173 in assay [5]; 1.35 in assay [6]. In addition, the composite z-score is 1.12 in assay [7]; 0.824 in [9]; 0.103 in [10]; 1.57 in [11]; 1.77 in assay [15]; -0.0198 in [17]. The results for the composite z-score in assay [18], in [19] and in assay [20] were 0.942, 0.757 and -0.165, respectively. Besides, the z-score in [8] was -0.234 (inactive); in assay [12] it was -2.24 (inactive); in [13], -0.185 (inactive); in assay [14], -0.278 (inactive); in assay [16], 0.222 (inactive).
Consider `C=CC[C@]1(C(=O)N2CCOCC2)COC(c2ccc(OCCCO)cc2)=N1`, for which the composite z-score in assay [1] was 0.0944; in [2], 1.47; in assay [3] it was 0.075; in assay [4] it was -0.151; in [5], 0.0759; in assay [6], 1.52. The composite z-score in assay [7] was 1.39; in [9], 0.219; in assay [10], -0.249; in assay [11], 1.55; in assay [15], 4.02; in assay [17], 0.0386. The figures for the composite z-score in assay [18], in [19] and in assay [20] were 0.78, 1.09 and -0.0828, respectively. The z-score is 0.683 (inactive) in [8]; -0.544 (inactive) in assay [12]; -0.243 (inactive) in assay [13]; -1.28 (inactive) in [14]; 0.0927 (inactive) in assay [16].
With `N[C@@H](Cc1ccccc1)C(=O)NCc1cn(Cc2ccccc2)nn1`, the composite z-score was 0.231 in assay [1]; 0.595 in [2]; -0.0465 in [3]; 0.157 in assay [4]; 0.108 in assay [5]; -0.191 in [6]. The composite z-score in [7] was 1.04; in [9] it was 0.145; in [10] it was -0.0296; in [11], 0.05; in [15] it was -0.183; in assay [17], 0.0582. Also, the composite z-score was 0.465 in [18], -0.005 in assay [19] and 0.0282 in assay [20]. The z-score in assay [8] was 0.46 (inactive); in assay [12], 0.246 (inactive); in [13], -0.572 (inactive); in [14], -1.05 (inactive); in assay [16] it was 0.78 (inactive).
Consider `O=C1N(CCS(=O)(=O)c2ccccc2)c2ccccc2[C@H]2OC(c3ccc(OCCCO)cc3)=N[C@@]12Cc1ccccc1`, for which the composite z-score in [1] was 0.529; in assay [2] it was 0.756; in assay [3] it was 0.0918; in [4], 0.102; in assay [5] it was 0.918; in [6], -0.0845. For the same molecule, the composite z-score is 1.29 in assay [7]; 0.772 in assay [9]; -0.0663 in assay [10]; 1.55 in assay [11]; 2.36 in [15]; 0.507 in assay [17]. Besides, the results for the composite z-score in assay [18], in assay [19] and in assay [20] were 1.56, 1.1 and 0.263, respectively. Besides, the z-score is -0.375 (inactive) in [8]; 0.28 (inactive) in assay [12]; -0.0472 (inactive) in assay [13]; 5.03 (inactive) in [14]; 0.611 (inactive) in [16].
Consider `CCOC(=O)C1=CC[C@@H](c2ccccc2)N(S(=O)(=O)c2ccc(C)cc2)[C@H]1c1ccccc1`, for which the composite z-score is 0.322 in assay [1]; 0.13 in [2]; -0.0073 in [3]; 0.296 in assay [4]; 1.37 in [5]; 0.334 in assay [6]. For the same molecule, the composite z-score in assay [7] was 0.628; in assay [9], 0.77; in [10], -0.265; in assay [11], 0.0074; in [15], 1.74; in assay [17] it was 0.02. In addition, the figures for the composite z-score in assay [18], in assay [19] and in assay [20] were 0.156, 0.505 and 0.0515, respectively. For the same molecule, the z-score in assay [8] is -2.4 (inactive); in assay [12] it was 0.181 (inactive); in assay [13], 1.88 (inactive); in [14], 3.8 (inactive); in assay [16] it was -0.794 (inactive).
For `[N-]=[N+]=NCc1ccccc1C[C@@]1(C(N)=O)N=C(c2ccc(OCCCO)cc2)O[C@@H]1c1ccccc1`, the composite z-score is 0.218 in assay [1]; -0.173 in [2]; -0.0592 in [3]; -0.257 in assay [4]; 0.608 in assay [5]; 2.15 in assay [6]. Further, the composite z-score in [7] is 1.16; in [9], 0.249; in [10], 0.107; in assay [11], 1.56; in assay [15], 3.59; in assay [17], 0.149. Besides, the composite z-score is -0.734 in assay [18], -0.15 in assay [19] and -0.108 in assay [20]. In addition, the z-score in assay [8] is -1.67 (inactive); in assay [12] it was -0.144 (inactive); in assay [13], 0.0313 (inactive); in [14], 13.3 (active); in [16] it was -0.412 (inactive).
For the molecule `CCCCCC1=C2CNC(C)(C(=O)OC)C=C2C(C)C1=O` (stereo not given), the composite z-score was 0.59 in [1]; -0.414 in assay [2]; -0.0676 in [3]; 0.0477 in [4]; 0.363 in [5]; 1.07 in [6]. Moreover, the composite z-score in assay [7] was 0.972; in assay [9] it was 0.0861; in assay [10], 0.376; in assay [11], -0.998; in [15], 1.14; in assay [17], 0.118. Moreover, the composite z-score in assay [18] was -0.947; in assay [19], -0.426; in assay [20], -0.0581. For the same molecule, the z-score in assay [8] was 1.78 (inactive); in assay [12], 0.511 (inactive); in [13] it was 1.7 (inactive); in assay [14], 1.48 (inactive); in assay [16], -0.67 (inactive).

The record behind these values is PubChem BioAssay.
